Measured values reported in PubChem BioAssay.

Columns and labels:
[1] = test system: Human papillomavirus type 1a protein E7 (residues 44-93); test: small molecules binding HPV E7 44-93 – biochemical, small-molecule microarray, residues 44-93, 635 nm fluorescence, primary screen (AID 1108); settings: fluorescence 635 nm, higher = more signal;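 also: E7 fragment applied at 1 µg/mL in TBST for 1 h at 4 C; score combines spot fluorescence with its signal to noise ratio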
[2] = hepatitis C replication reporter changes, two-sided – Huh7 cells, luciferase reporter, HCV replication inhibitor project, primary screen (AID 1109); settings: Huh7 HCV replicon luciferase reporter, 48 h; higher = more signal;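 also: huh7 hepatoma cells harbouring a luciferase neomycin HCV replicon reporter; luciferase luminescence as measure of HCV replicon replication; test concentration not given here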
[3] = biological target: Left-right determination factor 2 (Homo sapiens) (UniProt O00292); test: small molecules binding LEFTY2 protein – biochemical, small-molecule microarray, 635 nm fluorescence scan, primary screen (AID 1110); settings: higher = more signal
Chain of Left-right determination factor 2 (Homo sapiens) (O00292 whole entry, looked up): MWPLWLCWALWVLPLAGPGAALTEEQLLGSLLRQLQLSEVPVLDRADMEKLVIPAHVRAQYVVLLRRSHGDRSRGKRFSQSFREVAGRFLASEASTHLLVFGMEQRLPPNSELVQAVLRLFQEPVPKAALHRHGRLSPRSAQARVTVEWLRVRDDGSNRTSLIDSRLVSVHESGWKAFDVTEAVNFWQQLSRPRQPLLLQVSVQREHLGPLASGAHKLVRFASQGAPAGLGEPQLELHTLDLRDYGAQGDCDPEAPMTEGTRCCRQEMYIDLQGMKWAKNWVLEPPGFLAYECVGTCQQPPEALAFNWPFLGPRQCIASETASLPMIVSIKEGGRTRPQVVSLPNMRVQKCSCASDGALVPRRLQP

[4] = biological target: Calmodulin-1 (Homo sapiens) (UniProt P0DP23); test: small molecules binding calmodulin-1 with EGTA – biochemical, small-molecule microarray, Cy5-labelled CALM1, profiling panel (AID 1111); settings: Cy5-CALM1 binding fluorescence, higher = more signal;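 also: labelled calmodulin applied in Tris saline Tween buffer holding calcium plus EGTA and DTT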
[5] = biological target: Calmodulin-1 (Homo sapiens) (UniProt P0DP23); test: small molecules binding Ca-loaded calmodulin-1 – biochemical, small-molecule microarray, Cy5-labelled CALM1, plus calcium, artefact control for SMM control-protein annotation, profiling panel (AID 1112); settings: Cy5-CALM1 binding fluorescence, higher = more signal;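 also: score merges spot fluorescence with signal to noise from triplicate slides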
[6] = probe aWnt5a binding to arrayed compounds – biochemical, biotinylated probe, 635/667 nm fluorescence, primary screen (AID 1113); settings: small-molecule microarray, higher = more signal;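 also: score merges 667 nm fluorescence intensity with signal-to-noise per printed feature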
[7] = probe aShh binding to arrayed compounds – biochemical, biotinylated probe, 635/667 nm fluorescence, primary screen (AID 1114); settings: small-molecule microarray, higher = more signal;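 also: probe is biotin-labelled aShh protein from a stem cell growth factor screen; measures binding of labelled protein to compounds printed on the slide; score merges feature fluorescence at 667 nm with signal-to-noise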
[8] = probe aNog binding to arrayed compounds – biochemical, biotinylated probe, 635/667 nm fluorescence, primary screen (AID 1115); settings: small-molecule microarray, higher = more signal;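 also: probe is biotinylated aNog protein used at 0.15 µg/mL for 1 h at 4 C; z-score combines 667 nm fluorescence of each spot with its signal to noise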
[9] = biological target: Torsin-1A-interacting protein 1 (Homo sapiens) (UniProt Q5JTV8); test: compound microarray binding of lysate hLAP1 – cell lysate, small-molecule microarray, COS7 lysate, 635/667 nm fluorescence, primary screen (AID 1116); settings: 635 nm fluorescence, higher = more signal
Chain of Torsin-1A-interacting protein 1 (Homo sapiens) (Q5JTV8 whole entry, looked up): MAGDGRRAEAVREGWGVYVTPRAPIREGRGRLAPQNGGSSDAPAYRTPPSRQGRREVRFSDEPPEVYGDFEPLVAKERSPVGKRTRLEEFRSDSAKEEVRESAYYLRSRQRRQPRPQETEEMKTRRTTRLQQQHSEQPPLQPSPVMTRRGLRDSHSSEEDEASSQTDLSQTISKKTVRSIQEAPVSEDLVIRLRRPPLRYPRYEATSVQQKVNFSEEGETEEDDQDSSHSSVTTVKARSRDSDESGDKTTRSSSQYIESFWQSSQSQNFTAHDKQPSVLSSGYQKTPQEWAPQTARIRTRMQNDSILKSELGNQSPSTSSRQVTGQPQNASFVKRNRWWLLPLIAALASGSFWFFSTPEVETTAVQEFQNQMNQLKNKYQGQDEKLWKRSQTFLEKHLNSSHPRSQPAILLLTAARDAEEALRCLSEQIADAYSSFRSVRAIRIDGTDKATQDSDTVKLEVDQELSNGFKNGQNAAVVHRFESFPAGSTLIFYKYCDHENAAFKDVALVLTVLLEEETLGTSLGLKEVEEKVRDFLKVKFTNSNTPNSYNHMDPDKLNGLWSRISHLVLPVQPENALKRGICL

[10] = biological target: Alpha-bungarotoxin (Bungarus multicinctus) (UniProt P60615); test: compounds binding labelled alpha-BTX control protein – biochemical, small-molecule microarray, Alexa647 label, 635/667 nm fluorescence, artefact control for SMM control protein annotation, profiling panel (AID 1117); settings: alpha-BTX-A647 binding fluorescence, higher = more signal
Chain of Alpha-bungarotoxin (Bungarus multicinctus) (P60615 whole entry, looked up): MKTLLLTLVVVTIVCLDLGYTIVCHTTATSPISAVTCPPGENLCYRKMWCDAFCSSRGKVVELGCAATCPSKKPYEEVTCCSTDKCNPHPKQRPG

O=C1C2C=CC(C(O)c3cccc4ccccc34)N(Nc3ccccc3)C2C(=O)N1c1ccccc1 (stereo not given)
composite z-score [1]: 1.38
z-score [2]: -1.29
composite z-score [3]: 0.321
composite z-score [4]: 0.972
composite z-score [5]: -0.8
composite z-score [6]: 0.0725
composite z-score [7]: 0.424
composite z-score [8]: 1.05
composite z-score [9]: 0.759
composite z-score [10]: 2.06

C=C(COC)C(=O)CC[C@H](OC(=O)c1ccccc1-c1ccccc1C(=O)O)c1ccc(CO)o1
composite z-score [1]: 0.544
z-score [2]: -0.115
composite z-score [3]: 0.27
composite z-score [4]: -0.271
composite z-score [5]: -0.564
composite z-score [6]: -0.128
composite z-score [7]: -0.0553
composite z-score [8]: -0.137
composite z-score [9]: 0.77
composite z-score [10]: 0.239

CN(C)C(=O)[C@@]1(Cc2ccccc2N=[N+]=[N-])N=C(c2ccc(OCCCO)cc2)O[C@H]1c1ccccc1N=[N+]=[N-]
composite z-score [1]: 1.41
z-score [2]: -2.28
composite z-score [3]: -0.121
composite z-score [4]: 1.43
composite z-score [5]: 0.859
composite z-score [6]: -0.0403
composite z-score [7]: 0.108
composite z-score [8]: 0.566
composite z-score [9]: 1.29
composite z-score [10]: 1.6

C[C@H]1NC(=O)C([C@@H](C)OCc2ccccc2)NC(=O)[C@@]23C(=O)N[C@@H](Cc4ccccc4)C2[C@H](C)[C@@]2(C)O[C@H]2C3/C=C/CC/C=C/CNC1=O (stereo not given in full)
composite z-score [1]: -0.165
z-score [2]: -0.631
composite z-score [3]: 0.416
composite z-score [4]: -0.377
composite z-score [5]: -0.377
composite z-score [6]: 0.0919
composite z-score [7]: 0.0815
composite z-score [8]: -0.37
composite z-score [9]: 0.26
composite z-score [10]: 0.421

C=CCOc1ccc([C@@H]2CC=C(C(=O)OCC)[C@H](c3cccc(Br)c3)N2S(=O)(=O)c2ccc(C)cc2)cc1
composite z-score [1]: -1.07
z-score [2]: -1.12
composite z-score [3]: 0.179
composite z-score [4]: 1.95
composite z-score [5]: 0.943
composite z-score [6]: -0.0944
composite z-score [7]: -0.107
composite z-score [8]: -0.54
composite z-score [9]: 0.644
composite z-score [10]: 1.2

COCCOC(=O)N1C(=O)[C@@]2(c3cc(C#CCCO)ccc31)[C@H](c1ccc(OCCO)cc1)N1[C@H](c3ccccc3)[C@H](c3ccccc3)OC(=O)[C@H]1[C@@H]2C(=O)N1CCc2cc(OC)c(OC)cc2C1
composite z-score [1]: 1.39
z-score [2]: -1.12
composite z-score [3]: 0.503
composite z-score [4]: 0.759
composite z-score [5]: 0.215
composite z-score [6]: -0.124
composite z-score [7]: -0.0904
composite z-score [8]: 0.0531
composite z-score [9]: -0.0856
composite z-score [10]: 0.642

Cc1ccc(S[C@]2(C(=O)NCC(C)C)CC(=O)N(C3CCCCC3)[C@@H]2c2ccc(CO)cc2I)cc1
composite z-score [1]: 1.35
z-score [2]: -2.6
composite z-score [3]: 0.261
composite z-score [4]: 1.73
composite z-score [5]: 0.549
composite z-score [6]: 0.02
composite z-score [7]: -0.188
composite z-score [8]: -0.471
composite z-score [9]: 0.703
composite z-score [10]: 0.0462

NC(=O)NCC#Cc1ccc2c(c1)[C@]1(C(=O)N2)[C@H](c2ccc(OCCO)cc2)N2[C@H](c3ccccc3)[C@H](c3ccccc3)OC(=O)[C@H]2[C@@H]1C(=O)N1CCCCCCC1
composite z-score [1]: 1.46
z-score [2]: -1.02
composite z-score [3]: 1.73
composite z-score [4]: 2.77
composite z-score [5]: 1.2
composite z-score [6]: 1.38
composite z-score [7]: 0.565
composite z-score [8]: 3.11
composite z-score [9]: 4.35
composite z-score [10]: 1.77

NC(=O)NCC#Cc1ccc2c(c1)[C@]1(C(=O)N2)[C@H](c2ccc(O)cc2)N2[C@H](c3ccccc3)[C@H](c3ccccc3)OC(=O)[C@H]2[C@@H]1C(=O)NC[C@H](O)c1ccccc1
composite z-score [1]: -0.631
z-score [2]: 0.918
composite z-score [3]: -1.67
composite z-score [4]: -0.699
composite z-score [5]: 0.827
composite z-score [6]: -0.219
composite z-score [7]: -0.276
composite z-score [8]: 0.241
composite z-score [9]: -0.243
composite z-score [10]: -2

COCCCNC(=O)[C@@H]1c2ccccc2C(=O)N(c2ccc(C)cn2)[C@H]1c1ccc(CO)cc1
composite z-score [1]: -0.745
z-score [2]: 0.176
composite z-score [3]: -1.83
composite z-score [4]: -0.878
composite z-score [5]: -0.827
composite z-score [6]: -0.363
composite z-score [7]: -0.19
composite z-score [8]: -0.244
composite z-score [9]: -2.83
composite z-score [10]: -0.958

C=C(/C(=C/C[C@@H](OC(=O)c1ccncc1)c1ccccc1OCCO)c1cnc2ccccc2c1)C(C)C
composite z-score [1]: 1.4
z-score [2]: -4.46
composite z-score [3]: 0.935
composite z-score [4]: 0.273
composite z-score [5]: -0.531
composite z-score [6]: 0.0044
composite z-score [7]: -0.195
composite z-score [8]: 0.0588
composite z-score [9]: 1.23
composite z-score [10]: 3.08

COC(=O)C(CC#Cc1ccc2c(c1)[C@]1(C(=O)N2)[C@H](c2ccc(O)cc2)N2[C@H](c3ccccc3)[C@H](c3ccccc3)OC(=O)[C@H]2[C@@H]1C(N)=O)C(=O)OC
composite z-score [1]: -0.863
z-score [2]: -0.32
composite z-score [3]: -0.91
composite z-score [4]: -1.27
composite z-score [5]: 0.842
composite z-score [6]: -0.202
composite z-score [7]: -0.352
composite z-score [8]: -0.263
composite z-score [9]: -0.931
composite z-score [10]: -1.83

C=CCC(OC(C)=O)[C@@H]1[C@@H](N(Cc2ccc(-c3cccc(C(F)(F)F)c3)o2)C(=O)c2cccc3ccccc23)c2cc(OCCCO)ccc2N1C(=O)c1ccc(-c2ccccc2)cc1 (stereo not given in full)
composite z-score [1]: -0.535
z-score [2]: 0.182
composite z-score [3]: 0.0289
composite z-score [4]: -0.638
composite z-score [5]: 0.219
composite z-score [6]: -0.22
composite z-score [7]: -0.138
composite z-score [8]: -0.182
composite z-score [9]: -0.465
composite z-score [10]: 0.143

O=C1O[C@H](c2ccccc2)[C@H](c2ccccc2)N2[C@H]1[C@@H](C(=O)N1CCCCCCC1)[C@]1(C(=O)Nc3ccc(C#CCCO)cc31)[C@H]2c1ccc(OCCO)cc1
composite z-score [1]: 1.62
z-score [2]: -1.64
composite z-score [3]: 1.72
composite z-score [4]: 3.04
composite z-score [5]: 1.63
composite z-score [6]: 1.65
composite z-score [7]: 2.49
composite z-score [8]: 3.39
composite z-score [9]: 5.44
composite z-score [10]: 4.88

O=C1CSC(c2cccc([N+](=O)[O-])c2)N1c1ccccc1 (stereo not given)
composite z-score [1]: 0.551
z-score [2]: -1.16
composite z-score [3]: 0.688
composite z-score [4]: 0.331
composite z-score [5]: -0.071
composite z-score [6]: -0.135
composite z-score [7]: -0.221
composite z-score [8]: -0.073
composite z-score [9]: 0.273
composite z-score [10]: 0.163

COc1ccccc1CN1C(=O)c2ccccc2[C@@]2(Cc3ccccc3N(C3CC3)C2=O)[C@@H]1c1ccc(CO)cc1
composite z-score [1]: -0.447
z-score [2]: -0.344
composite z-score [3]: -0.921
composite z-score [4]: 0.117
composite z-score [5]: -0.164
composite z-score [6]: -0.131
composite z-score [7]: 0.0062
composite z-score [8]: -0.422
composite z-score [9]: -0.455
composite z-score [10]: 0.134

CO[C@H]1O[C@H](CO)[C@@H](OC(=O)Nc2ccc(C(F)(F)F)cc2)[C@H](OC(=O)Nc2ccccc2)[C@H]1OC(=O)Nc1ccccc1
composite z-score [1]: 0.69
z-score [2]: -3.84
composite z-score [3]: 0.513
composite z-score [4]: 1.99
composite z-score [5]: 0.168
composite z-score [6]: 0.133
composite z-score [7]: 0.342
composite z-score [8]: 1.18
composite z-score [9]: 0.825
composite z-score [10]: 2.69
